Experimental findings from PubChem BioAssay (NCATS) are described below.

SMILES strings stand for the structures. Values joined by “and” are separate entries in the source; they are usually repeats but may differ in a detail not shown here. Equal values may be shown once. Records with an inconclusive call do not appear. Active and inactive are the calls of the source. Unless noted, calls follow the shape of the dose curve; as a rule, active = well fitted curve in the direction sought with a large enough effect; inconclusive = small, poorly fitted or top-dose-only effect, or another doubt; inactive = no such curve, though single readings can be large; an effect the other way counts as inactive or inconclusive.

Assay [1] can be described thus: Validation screen for small molecules that induce genotoxicity in human embryonic kidney (HEK293T) cells expressing luciferase-tagged ELG1 (AID 493106). Also: 0% is about no effect. The gist of the method:
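ELG1-luciferase reporter readout (ONE-Glo, 30 min, room temperature) after 16 hr compound treatment at 37 °C of HEK293T cells at 2,000 per well. Rising luminescence flags genotoxic stress.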

Assay [2] addresses ATPase family AAA domain-containing protein 5 (Homo sapiens) (UniProt Q96QE3). The assay can be described thus: Validation screen for small molecules that inhibit ELG1-dependent DNA repair in human embryonic kidney (HEK293T) cells expressing luciferase-tagged ELG1 (AID 493107). Also: nearly all actives have a fitted effect of over 70% in size. Also: potency is read from the fitted curve at half-maximal effect. The gist of the method: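 Luciferase read-out, ONE-Glo, 30 min at room temperature, follows 16 h co-exposure at 37 C of compound and the DNA-damaging agent 5-fluorouridine. Cells: HEK293T with ELG1-luciferase fusion, 2,000 per well, DMSO as vehicle.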

Assay [3] addresses Thyrotropin-releasing hormone receptor (Homo sapiens) (UniProt P34981). The assay can be described thus: qHTS for Small Molecule Agonists and Allosteric Enhancers of Human TRH Receptor: Validation Screen for Agonists (AID 493127;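 active = calcium activation more than 3 SD above the typical response in the agonist read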;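 also: intracellular calcium rise by fluo-8 fluorescence before TRH EC20 addition; 0% is about no effect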). The conditions noted are these: TRH receptor agonist cell assay; at 2 µM; stronger effect = higher value. The gist of the method: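 Compound-evoked intracellular calcium release in fluo-8-loaded TRHR cells, read kinetically on FDSS (Ex 480/Em 530, 1 s/cycle) after 23 nL pintool transfer. Agonist phase preceded 10 nM TRH EC20 addition.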

The nature of assay [4]: Nrf2 qHTS screen for inhibitors: Validation (AID 493153; active = well fitted inhibition curve with a large enough effect in the main read-out, with a control signal flat, not every such curve was filed as active). The conditions noted are these: viability change: measured here: cytotoxicity max response. In a few lines: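 Concentration-response on A549 ARE_Fluc reporter cells exposed 18-24 h at 37 C, 5% CO2. Cytotoxicity read first by CellTiter-Fluor fluorescence (Ex 405/Em 525), then Nrf2 inhibition by BugLite luminescence after 15 min.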

Assay [5] in a line: qHTS for Inhibitors of Cell Surface uPA Generation: Validation Assay (AID 493164).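 Also: RAW 264.7 macrophage cells exposed to compound for 18 h; 0% is about no effect.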 In a few lines: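 ATP-Lite luminescence read-out: ATP remains high when uPA activity-dependent LF translocation into the cytoplasm is blocked. RAW 264.7 cells, 18 h compound exposure at 37 C; 7-point titration, 2.45 nM to 38.3 uM final.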
(In general: qHTS replaces the single test concentration by a dilution series.)

Assay [6] has as its target Galactokinase (Homo sapiens) (UniProt P51570). The assay can be described thus: qHTS Validation Assay for Inhibitors of Human Galactokinase (GALK) (AID 493189). Also: 0% is about no effect. The gist of the method:
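GALK (5 nM) with 35 uM ATP and 100 uM galactose in HEPES pH 8.0 with MgCl2, NaCl, DTT and BSA. Reaction ran 1 h at room temperature. Residual ATP read by Kinase-Glo Plus luminescence.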

A short description of assay [7]: Validation screen for small molecules that induce DNA re-replication in SW480 colon adenocarcinoma cells (AID 504364). Also: 0% is about no effect. The gist of the method:
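Image-based DNA content read-out: Hoechst stain 40 min, total nuclear fluorescence intensity (ex 405 nm, em 500-530 nm) after 48 h compound exposure of 250 SW480 cells/well at 37 C, 5% CO2, versus DMSO vehicle.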

In assay [8] the target is Phosphoglycerate kinase, glycosomal (Trypanosoma brucei brucei) (UniProt P07378). The assay can be described thus: qHTS Validation Assay to Find Inhibitors of Phosphoglycerate Kinase (AID 504547).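 Also: control wells lack PGK and mark full inhibition.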 In a few lines: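 Compounds are pinned into the substrate/PGK mixture, and GAPDH (100nM final) is added to start the reaction by producing 1,3-BPG. After 60 minutes at room temperature, Kinase-Glo Plus is added and luminescence is measured 10 minutes later.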

In assay [9] the target is phosphoglycerate mutase (Leishmania major) (UniProt Q4Q090). Put plainly: qHTS Validation Assay to Find Inhibitors of Phosphoglycerate Mutase (AID 504548). Also: series mostly up to about 58 µM; % is scaled to controls: 0 for no effect and ±100 for the full control effect. The gist of the method: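 Lm PGAM at 1.25 nM final with substrate in 100 mM TEA pH 7.6, 5 mM MgCl2, 0.01% Tween-20; 45 min at room temperature. Kinase-GloPlus added, 10 min, end-point luminescence read.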
For assay [10], the target named is Peptidyl-prolyl cis-trans isomerase NIMA-interacting 1 (Homo sapiens) (UniProt Q13526). The assay can be described thus: qHTS Validation Assay to Find Inhibitors of Pin1 (AID 504536; active = well fitted inhibition curve with a large enough effect in the polarisation, with a control signal flat, not every such curve was filed as active; the % refers to the polarisation;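 also: 0% = full Pin1 enzyme wells and -100% = no-enzyme wells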). The gist of the method:
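Fluorescence polarization competition: compounds (titration) displace HiFluor-488-labeled Pin1-1b peptide from Pin1 (0.3 uM final) in pH 7.5 HEPES buffer with DTT, 10 min at room temperature; %Activity normalized to no-enzyme wells, curves fitted.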

Chain of Phosphoglycerate kinase, glycosomal (Trypanosoma brucei brucei) (P07378 whole entry, looked up): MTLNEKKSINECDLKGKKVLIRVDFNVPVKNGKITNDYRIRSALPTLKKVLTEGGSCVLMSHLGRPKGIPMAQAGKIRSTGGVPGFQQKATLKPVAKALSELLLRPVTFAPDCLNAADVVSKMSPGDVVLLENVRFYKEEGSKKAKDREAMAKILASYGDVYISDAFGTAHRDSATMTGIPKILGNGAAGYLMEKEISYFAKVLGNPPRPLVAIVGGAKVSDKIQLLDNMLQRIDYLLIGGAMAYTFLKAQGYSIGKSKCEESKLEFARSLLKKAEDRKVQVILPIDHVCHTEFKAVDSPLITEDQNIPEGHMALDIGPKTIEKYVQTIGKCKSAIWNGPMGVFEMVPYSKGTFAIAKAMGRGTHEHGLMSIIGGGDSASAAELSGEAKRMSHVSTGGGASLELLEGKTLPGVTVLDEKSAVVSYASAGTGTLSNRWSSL
Chain of Galactokinase (Homo sapiens) (P51570 whole entry, looked up): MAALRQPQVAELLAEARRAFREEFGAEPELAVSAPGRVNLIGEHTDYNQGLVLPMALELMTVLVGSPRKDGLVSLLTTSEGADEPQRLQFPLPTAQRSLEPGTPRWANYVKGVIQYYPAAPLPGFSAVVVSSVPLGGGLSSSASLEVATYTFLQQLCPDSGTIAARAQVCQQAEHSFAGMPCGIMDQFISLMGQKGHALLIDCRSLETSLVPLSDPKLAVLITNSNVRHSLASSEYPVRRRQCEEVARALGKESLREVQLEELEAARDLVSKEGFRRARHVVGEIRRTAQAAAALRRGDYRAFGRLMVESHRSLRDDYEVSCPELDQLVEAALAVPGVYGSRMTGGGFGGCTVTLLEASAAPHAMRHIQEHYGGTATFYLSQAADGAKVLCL
Chain of Thyrotropin-releasing hormone receptor (Homo sapiens) (P34981 whole entry, looked up): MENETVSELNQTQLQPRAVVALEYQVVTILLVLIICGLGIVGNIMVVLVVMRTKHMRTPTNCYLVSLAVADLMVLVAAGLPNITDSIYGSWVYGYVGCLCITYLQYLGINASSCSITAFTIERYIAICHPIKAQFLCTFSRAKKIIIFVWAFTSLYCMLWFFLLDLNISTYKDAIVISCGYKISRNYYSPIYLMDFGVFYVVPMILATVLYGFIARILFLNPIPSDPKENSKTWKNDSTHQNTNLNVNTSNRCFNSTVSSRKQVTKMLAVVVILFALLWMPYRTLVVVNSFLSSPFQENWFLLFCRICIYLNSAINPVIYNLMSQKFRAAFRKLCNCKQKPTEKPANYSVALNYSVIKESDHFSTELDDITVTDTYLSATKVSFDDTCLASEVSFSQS
Chain of phosphoglycerate mutase (Leishmania major) (Q4Q090 1-553): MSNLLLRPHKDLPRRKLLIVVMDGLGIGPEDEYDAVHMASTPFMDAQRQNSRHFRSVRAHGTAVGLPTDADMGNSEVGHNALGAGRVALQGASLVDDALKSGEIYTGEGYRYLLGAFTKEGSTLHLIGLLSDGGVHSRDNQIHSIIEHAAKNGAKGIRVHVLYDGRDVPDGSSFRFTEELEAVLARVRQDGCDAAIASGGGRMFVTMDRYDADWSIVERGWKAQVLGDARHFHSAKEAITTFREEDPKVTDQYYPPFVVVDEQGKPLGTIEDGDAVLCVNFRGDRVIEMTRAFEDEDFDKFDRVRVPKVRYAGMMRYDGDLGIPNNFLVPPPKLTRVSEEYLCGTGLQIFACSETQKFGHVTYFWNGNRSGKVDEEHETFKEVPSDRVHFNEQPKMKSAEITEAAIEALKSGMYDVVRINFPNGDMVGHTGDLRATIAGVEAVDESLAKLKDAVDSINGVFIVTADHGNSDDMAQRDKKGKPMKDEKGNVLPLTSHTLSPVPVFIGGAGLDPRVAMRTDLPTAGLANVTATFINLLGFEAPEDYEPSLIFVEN
Chain of ATPase family AAA domain-containing protein 5 (Homo sapiens) (Q96QE3 whole entry, looked up, the tested form may be a part): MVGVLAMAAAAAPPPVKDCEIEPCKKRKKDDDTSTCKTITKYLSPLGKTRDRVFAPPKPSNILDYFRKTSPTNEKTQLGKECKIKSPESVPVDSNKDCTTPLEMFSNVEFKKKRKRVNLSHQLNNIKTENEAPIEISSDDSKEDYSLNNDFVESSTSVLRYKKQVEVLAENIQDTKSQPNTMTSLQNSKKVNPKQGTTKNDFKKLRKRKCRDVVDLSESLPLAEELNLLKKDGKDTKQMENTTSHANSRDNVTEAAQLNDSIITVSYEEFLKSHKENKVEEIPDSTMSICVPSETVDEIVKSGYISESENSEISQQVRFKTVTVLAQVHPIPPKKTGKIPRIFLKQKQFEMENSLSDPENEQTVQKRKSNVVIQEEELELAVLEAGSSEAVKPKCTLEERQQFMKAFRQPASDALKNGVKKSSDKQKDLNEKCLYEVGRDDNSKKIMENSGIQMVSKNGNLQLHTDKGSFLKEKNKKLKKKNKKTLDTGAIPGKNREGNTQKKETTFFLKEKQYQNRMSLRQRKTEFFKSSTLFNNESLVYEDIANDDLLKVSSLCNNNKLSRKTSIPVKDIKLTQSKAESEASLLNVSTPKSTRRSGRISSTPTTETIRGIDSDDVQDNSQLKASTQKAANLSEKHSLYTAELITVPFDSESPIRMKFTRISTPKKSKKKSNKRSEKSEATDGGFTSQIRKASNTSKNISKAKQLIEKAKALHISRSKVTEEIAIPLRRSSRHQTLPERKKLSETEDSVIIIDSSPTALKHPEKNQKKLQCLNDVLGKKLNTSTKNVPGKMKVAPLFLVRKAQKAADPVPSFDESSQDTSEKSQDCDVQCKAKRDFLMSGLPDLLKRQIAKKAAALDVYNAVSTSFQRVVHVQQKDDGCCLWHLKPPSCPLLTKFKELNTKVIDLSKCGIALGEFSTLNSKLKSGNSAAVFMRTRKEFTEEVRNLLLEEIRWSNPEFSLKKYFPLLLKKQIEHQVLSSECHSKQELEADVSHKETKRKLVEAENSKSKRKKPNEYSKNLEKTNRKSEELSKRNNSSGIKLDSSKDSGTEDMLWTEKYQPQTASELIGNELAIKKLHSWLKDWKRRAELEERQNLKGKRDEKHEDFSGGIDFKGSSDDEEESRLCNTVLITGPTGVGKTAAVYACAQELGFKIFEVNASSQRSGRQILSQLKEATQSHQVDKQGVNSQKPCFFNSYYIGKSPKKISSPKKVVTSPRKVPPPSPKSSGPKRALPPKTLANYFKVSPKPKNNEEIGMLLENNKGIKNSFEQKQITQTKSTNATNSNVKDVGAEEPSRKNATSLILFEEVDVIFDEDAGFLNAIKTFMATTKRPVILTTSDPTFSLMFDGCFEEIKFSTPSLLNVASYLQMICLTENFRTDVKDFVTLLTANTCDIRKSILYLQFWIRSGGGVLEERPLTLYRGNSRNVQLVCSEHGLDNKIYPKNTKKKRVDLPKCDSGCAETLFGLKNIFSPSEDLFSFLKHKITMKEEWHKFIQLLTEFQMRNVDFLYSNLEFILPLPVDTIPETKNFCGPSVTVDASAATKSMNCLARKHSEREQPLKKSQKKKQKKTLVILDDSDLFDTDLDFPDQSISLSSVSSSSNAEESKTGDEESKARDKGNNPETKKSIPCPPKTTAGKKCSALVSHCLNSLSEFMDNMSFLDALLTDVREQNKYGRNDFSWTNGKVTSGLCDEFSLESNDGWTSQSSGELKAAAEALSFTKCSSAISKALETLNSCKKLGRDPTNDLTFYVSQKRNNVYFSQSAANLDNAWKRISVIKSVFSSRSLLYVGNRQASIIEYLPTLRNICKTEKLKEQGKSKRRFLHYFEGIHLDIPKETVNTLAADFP
Chain of Peptidyl-prolyl cis-trans isomerase NIMA-interacting 1 (Homo sapiens) (Q13526 whole entry, looked up): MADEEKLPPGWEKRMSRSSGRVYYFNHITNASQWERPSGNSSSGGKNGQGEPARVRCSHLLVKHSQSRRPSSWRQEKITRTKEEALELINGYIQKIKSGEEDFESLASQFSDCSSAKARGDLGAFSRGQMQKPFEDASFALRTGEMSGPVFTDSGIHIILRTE

For the molecule `CC(Cc1ccc(O)cc1)NCC(O)c1cc(O)cc(O)c1` (stereo unspecified), the outcome in [1], in assay [4], in assay [5], in assay [6], in assay [7] and in assay [8] was inactive. For the same molecule, in assay [9], the molecule was called inactive. The Potency result in [2] is “inactive”. The activation in [3] was 0.688% (inactive). In addition, the viability change in assay [4] is -4.39%.
For the molecule `CN[C@@H]1C[C@@H](c2ccc(Cl)c(Cl)c2)c2ccccc21`, the outcome in [1], in assay [4], in assay [5], in assay [6], in assay [7] and in assay [8] was inactive. Besides, in assay [9], the molecule was classed as inactive. Further, the Potency in [2] is 23.1 µM (active). For the same molecule, in [3], the activation is 29.8% (inactive). Also, the viability change in assay [4] is 3.66%.
For the molecule `CNCCc1c[nH]c2ccc(O)cc12`, the call in assay [1], in assay [4], in [5], in assay [6], in assay [7] and in assay [8] was inactive. Also, the molecule was classed as inactive in assay [9]. In assay [2], the Potency entry is “inactive”. Also, in assay [3], the activation was 1.06% (inactive). In addition, in assay [4], the viability change stood at 1.11%.
Consider `NC1CCc2cc(O)c(O)cc2C1` (stereo unspecified), for which the outcome in assay [1], in assay [4], in assay [5], in assay [6], in assay [7] and in assay [8] was inactive. Also, the result in [9] was inactive. Moreover, the Potency result in [2] was “inactive”. In assay [3], the activation was 0.75% (inactive). Besides, the viability change in assay [4] came to 10.6%.
Consider `NC(=NCCC[C@H](N)C(=O)O)N[N+](=O)[O-]`, for which the molecule was called inactive in assay [1], in [4], in assay [5], in [6], in assay [7] and in assay [8]. The molecule was called inactive in assay [9]. In addition, the Potency entry in [2] was “inactive”. Also, the activation in [3] was 0.625% (inactive). Moreover, the viability change in [4] was 3.87%.
As to `NC(N)=NOCCC(N)C(=O)O` (stereo unspecified), the result in assay [1], in assay [4], in [5], in assay [6], in [7] and in [8] was inactive. Further, in assay [9], the outcome was inactive. Besides, in assay [2], the Potency entry was “inactive”. In addition, in assay [3], the activation was 0.375% (inactive). Besides, the viability change in [4] was determined as 0.756%.
Consider `COc1cc(C(O)CN)ccc1O` (stereo unspecified), for which the result in assay [1], in [4], in assay [5], in assay [6], in [7] and in [8] was inactive. Further, the result in assay [9] was inactive. Also, the Potency entry in assay [2] was “inactive”. The activation in assay [3] was 0.375% (inactive). The viability change in assay [4] was -5.73%.
Regarding `CC(=O)[C@H]1CCC2C3CC[C@H]4C[C@H](O)CC[C@]4(C)C3CC[C@@]21C` (stereo partly specified), the outcome in assay [1], in assay [4], in [5], in assay [6], in assay [7] and in [8] was inactive. Also, in assay [9], the molecule was classed as inactive. The Potency result in [2] was “inactive”. Also, the activation in [3] was -6% (inactive). In addition, the viability change in [4] is -0.378%.
In the case of `CC(C)NC(C)Cc1ccc(I)cc1` (stereo unspecified), the molecule was called inactive in assay [1], in [4], in assay [5], in assay [6], in assay [7] and in [8]. Besides, the molecule was classed as inactive in assay [9]. Besides, the Potency entry in [2] is “inactive”. In addition, the activation in assay [3] was 2.38% (inactive). For the same molecule, the viability change in [4] turned out to be 2.82%.
On to `NC(CP(=O)(O)O)C(=O)O` (stereo unspecified), for which the molecule was called inactive in [1], in assay [4], in assay [5], in assay [6], in [7] and in [8]. In addition, the outcome in [9] was inactive. Moreover, the Potency entry in assay [2] is “inactive”. Also, the activation in [3] was -3.19% (inactive). Also, the viability change in [4] is -2.21%.
As to `CCCN(CCC)C1CCc2ccc(O)cc2C1` (stereo unspecified), the outcome in assay [1], in assay [4], in [5], in assay [6], in [7] and in assay [10] was inactive. The result in assay [8] and in assay [9] was inactive. The Potency result in assay [2] was “inactive”. Besides, in assay [3], the activation is -5.19% (inactive). Also, the viability change in assay [4] was -3.98%.
As to `CCCN1CCO[C@@H]2c3cc(O)ccc3OC[C@H]21`, the molecule was called inactive in assay [1], in [4], in assay [5], in [6], in assay [7] and in [8]. For the same molecule, in assay [9], the molecule was classed as inactive. In addition, the Potency result in [2] was “inactive”. Moreover, the activation in assay [3] is 1.06% (inactive) and 0% (inactive). In addition, the viability change in assay [4] is -0.639% and -4.02%.
With `NC(=O)CN1CC(O)CC1=O` (stereo unspecified), the outcome in assay [1], in [4], in [5], in assay [6], in [7] and in [8] was inactive. In addition, the call in assay [9] was inactive. Also, the Potency result in assay [2] was “inactive”. For the same molecule, the activation in assay [3] was 1.25% (inactive). The viability change in assay [4] worked out at 1.59%.
